Source: PubChem BioAssay (National Center for Advancing Translational Sciences (NCATS))
p53 reactivator: qHTS assay for re-activators of p53 using a Luc reporter. H1299 p53-A138V BP100-luciferase reporter, luminescence, 24 h. actives 0.063% (n = 320,000). AID 504706, 2011. Potency, µM (top dose mostly 92.2 µM), without a hit: at the highest dose activity change, positive = activation, most hits filed as activators; also: potency is read from the fitted curve at half-maximal effect; % of control where 0% means no effect; nearly all actives have a fitted effect of over 45% in size
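p53-null H1299 cells stably carrying temperature-sensitive p53-A138V and a BP100-luciferase reporter were pinned with compounds (4-point, 1:5 series) and held 24 hrs at 37 deg C. Luminescence was read 10 min after detection reagent.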
MmCpn inh: Inhibitors of TCP-1 ring complex (TRiC) of Methanococcus maripaludis (MmCpn): qHTS; Potency, µM (top dose mostly 76.9 µM), for inactives: at the highest dose activity, negative = inhibition, usual class: inhibitors; actives 0.031% (n = 330,000); AID 504842, 2011; purified Mm-Cpn ATPase, ADP Transcreener TR-FRET; also: potency is read from the fitted curve at half-maximal effect; % is scaled to controls: 0 for no effect and ±100 for the full control effect; nearly all actives have a fitted effect of over 80% in size
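25 nM Mm-CPN + cpd, 10 min 37°C; + 10 uM ATP, 30 min 37°C; buffer 30 mM Tris pH 7.4, 100 mM KCl, 5 mM MgCl2, 1 mM DTT; Transcreener ADP HTRF detection 30 min RT.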
12-LOX inh: Primary qHTS assay for inhibitors of human arachidonate 12S-lipoxygenase (ALOX12): Round 2 | purified 12hLO, xylenol orange hydroperoxide absorbance | Potency, µM (top dose mostly 108 µM), without a hit: at the top dose activity change, negative = inhibition, usual class: inhibitors | actives 1.1% (n = 580,000); also: potency is read from the fitted curve at half-maximal effect; % is scaled to controls: 0 for no effect and ±100 for the full control effect
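Purified human 12hLO at 150 nM in 25 mM Hepes, 0.01% Triton X-100, pH 7.0, preincubated 15 min at room temperature with compound. Reaction started with 40 uM arachidonic acid, 30 min at room temperature. Hydroperoxide measured by Fe-xylenol orange, 573/405 nm absorbance ratio.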
CCT chaperon mod: High-Throughput Screening for Modulators of Cytosolic Chaperonin Activity; purified chaperonin ATPase assay, HTRF ADP detection, 30 min; actives 0.3% (n = 360,000); AID 651819, 2012; activity change, % (no concentration beside the values), hits read low; in the data active = activity change below about -30%; also: % is scaled to controls: 0 for no effect and ±100 for the full control effect
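We incubate TRiC, 40 or 20 nM final, with library compounds at 76 uM and 10 uM ATP for 30 min at 37 °C. ADP formed is detected with Transcreener HTRF reagents after 30 min at room temperature.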
S-ASM inh: Inhibitors of Secretory Acid Sphingomyelinase (S-ASM): qHTS; Sphingomyelin phosphodiesterase (Homo sapiens), P17405; placental ASM, HMU-PC fluorogenic substrate, 60 min; Potency, µM (series often up to 57.5 µM), inactives show at the top dose activity change, negative = inhibition, most hits filed as inhibitors; actives 0.006% (n = 340,000); also: potency is read from the fitted curve at half-maximal effect
Target sequence (P17405 47-631 limits assumed): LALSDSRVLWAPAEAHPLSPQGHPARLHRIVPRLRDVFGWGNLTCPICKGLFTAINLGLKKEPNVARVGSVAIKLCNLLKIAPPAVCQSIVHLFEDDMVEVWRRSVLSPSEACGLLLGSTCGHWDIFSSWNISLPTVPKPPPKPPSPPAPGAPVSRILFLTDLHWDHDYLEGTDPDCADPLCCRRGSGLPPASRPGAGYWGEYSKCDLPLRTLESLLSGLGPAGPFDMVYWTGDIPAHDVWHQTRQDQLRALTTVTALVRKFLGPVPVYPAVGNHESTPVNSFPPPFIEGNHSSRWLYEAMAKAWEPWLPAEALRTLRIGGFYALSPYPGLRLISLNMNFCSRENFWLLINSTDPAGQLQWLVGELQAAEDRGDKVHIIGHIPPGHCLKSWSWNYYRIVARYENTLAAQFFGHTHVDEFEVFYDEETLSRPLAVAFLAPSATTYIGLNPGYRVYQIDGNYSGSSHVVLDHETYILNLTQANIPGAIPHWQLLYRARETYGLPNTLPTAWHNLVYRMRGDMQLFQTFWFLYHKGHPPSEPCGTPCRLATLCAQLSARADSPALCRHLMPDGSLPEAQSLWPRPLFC
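HMU-PC0 cleavage (9 uM final) by human placental ASM, 60 min at 37 °C following 10 min compound exposure at RT; stopped at pH 10, fluorescence Ex 386/Em 447 nm.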
PINK1 modulator: A Quantitative High throughput Screen to Identify Chemical Modulators of PINK1 Expression; PINK1 immunofluorescence, high-content cytometry, 24 h; Potency, µM (series often up to 76.6 µM), for the others: at the highest dose activation (PINK1 increase), usual class: activators; AID 624263, 2012; actives 0.2% (n = 410,000); active = well fitted activation curve with a large enough effect; inconclusive = small, poorly fitted or top-dose-only effect; cell line not stated here; also: potency is read from the fitted curve at half-maximal effect; % of control where 0% means no effect; nearly all actives have a fitted effect of over 65% in size
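Decision-based qHTS: stable cells, 24 h exposure to five compound concentrations, CCCP as control. Fixed cells stained for PINK1 plus nuclear, mitochondrial and cell markers, cytometer read.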
Numbers without * were called inactive; ? = inconclusive; . = no result shown; ! = a repeat was not active; [ ] = another dose, or the depositor's remark. This is a sample that favours compounds with a hit; in the whole collection about 1.4% have one here. Unless noted, calls follow the shape of the dose curve; as a rule, active = well fitted curve in the direction sought with a large enough effect; inconclusive = small, poorly fitted or top-dose-only effect, or another doubt; inactive = no such curve, though single readings can be large; an effect the other way counts as inactive or inconclusive.

SMILES	p53 reactivator	MmCpn inh	12-LOX inh	CCT chaperon mod	S-ASM inh	PINK1 modulator
Cc1ccc(Cc2c(-c3ccco3)nc3c4ccccc4ccn23)cc1	.	.	5µM*	-4	.	30%
COc1ccc(OC)c(S(=O)(=O)Nc2ccc(-c3ccc(N4CCC(C)CC4)nn3)cc2)c1	.	.	8.9µM*	.	.	.
Cc1noc(C)c1-c1nc(NCCN2CCOCC2)c2ccccc2n1	.	.	56µM*	.	.	0%
C=CCNC(=S)NNC(N)=S	.	.	8.9µM*	.	.	.
CC(C)c1ccc2oc(-c3cc(N)ccc3O)nc2c1	.	-2%	?	-3	-5%	15%
CCOc1cc(C2/C(=C(\O)c3ccc(Cl)cc3)C(=O)C(=O)N2c2cc(C)on2)ccc1O (configuration not stated)	.	.	16µM*	.	.	.
NCc1cccc(-c2cccc(C(F)(F)F)c2)c1	.	.	11%[12.5 µM]	.	.	.
Cc1cc2nc(SCC(=O)Nc3cc(Cl)ccc3C)[nH]c(=O)c2[nH]1	.	.	-13%	.	.	.
Cc1ccc(CN[C@@H]2CO[C@H](CNS(=O)(=O)c3ccc(C)cc3)[C@H]2O)cc1	.	.	28µM*	.	.	.
S=C(N/N=C1/CCCCc2ccccc21)NC1CCCCC1	.	.	45µM*	.	.	.
FC(F)(F)c1ccc(Cl)c(NC(=S)N/N=C/c2ccccc2C(F)(F)F)c1	2%	1%	19%	2	3%	1%
COc1ccc(C(=O)CCC(=O)OCC(=O)c2ccc(Cl)cc2)cc1	.	.	1%	.	.	.
O=c1cc(-c2ccc(O)c(O)c2)oc2ccc3ccccc3c12	.	1%	?	0	-5%	0%
Cc1cc2ccccn2c1C(=S)NC(=O)c1ccccc1	0%	1%	22µM*	0	-2%	1%
COc1ccccc1NC(=S)NC(=O)/C=C/c1cccs1	-6%	6%	35µM*	1	-4%	0%
O=C(O)c1ccccc1NS(=O)(=O)c1cccc(C(F)(F)F)c1	-7%	1%	-25%	-1	1%	4%[38.3 µM]
Cc1ccc2c(=O)c(-c3nc(-c4ccc(Cl)cc4)no3)cn(CC(=O)NCc3ccco3)c2n1	.	.	20µM*	.	.	.
O=C(C1CC1)N1CCN=C1SCc1ccccc1	5%	1%	5%	3	0%	1%
COCC1CN(C(C)=O)CC12CCN(C(=O)C1CNC1)CC2 (configuration not stated)	.	.	25µM*	.	.	.
Cc1ccc(C)c(Cn2c(C(C)NC(=O)c3ccco3)nc3ccccc32)c1 (configuration not stated)	.	.	-5%	.	.	.
CCc1ccc(CNC(=O)c2cc(SC)ccc2C)s1	.	.	-25%	.	.	.
CCN(CC(=O)Nc1c(F)cccc1F)C(=O)/C=C/c1ccc2ccccc2n1	0%	-1%	32µM*	-4	-3%	-1%
COc1ccc(C2=NN(c3nc4ccccc4s3)C(=O)/C2=C\N(C)C)cc1	16%	-2%	22µM*	-7	15%	2%
CCOC(=O)c1c(NC(=O)C2=C(C)NC(=S)NC2c2ccccc2C(F)(F)F)sc(C)c1C (configuration not stated)	-10%	-3%	25µM*	-1	24%	2%
CCOC(=O)c1nsnc1NCCSC(=N)N	6%	-1%	45µM*	-2	25%	3%
SMILES	p53 reactivator	MmCpn inh	12-LOX inh	CCT chaperon mod	S-ASM inh	PINK1 modulator
CCN1/C(=C/c2ccc3ccccc3[n+]2CC)C=Cc2ccccc21	-2%	-1%	?	-6	-23%	?
Cc1cc(C(=O)N2CCCCCCNC(=O)[C@@H]3C[C@@H](c4nc(-c5cccnc5)no4)C[C@@H]32)nn1C	.	.	29%	.	.	.
O=C(Nc1cccc(NC(=O)C2CCCCC2)c1)C1CCCCC1	.	.	3%	.	.	.
Cc1cc(F)ccc1NC(=O)CC(C)n1cccn1 (configuration not stated)	.	.	-4%	.	.	.
COc1ccc(CC(N)c2csc(Nc3cc(Oc4ccccc4)ncn3)n2)cc1 (configuration not stated)	.	.	4%	-36*	.	-1%
CCN(CC)C(=S)SSC(=S)N(CC)CC	.	1%	1.1µM*!	-1	0%	1%
Cc1cc(NS(=O)(=O)c2ccc(NC(=O)c3oc4ccccc4c3C)cc2)nc(C)n1	.	.	-14%	.	.	.
CCCCOC(=O)c1ccc(NC(=O)CCc2ncc(-c3ccccc3)o2)cc1	.	.	57%	.	.	.
CCOc1cc(/C=C/c2nc3ccccc3s2)ccc1O	.	.	40µM*	.	.	.
CCCc1ccc(C(C)NC(=S)NC2CCCCC2)cc1 (configuration not stated)	3%	1%	35µM*	-3	-8%	?
Cn1c(=O)c2c(nc(SCC(=O)N3c4ccccc4CCc4ccccc43)n2C)n(C)c1=O	9%	-1%	7%	0	2%	10µM*
COc1ccc(/C=C/CN2CCC(n3nccc3NC(=O)C3CC3)CC2)cc1	27%	-2%	25µM*	1	2%	0%
O=S(CCCOc1ccc(F)cc1)Cc1ccccc1 (configuration not stated)	.	.	-20%	.	.	.
Cc1sc2ncnc(Sc3ccccc3C(=O)Nc3ccc(C#N)cc3)c2c1C	2%	-26%	-27%	0	-10%	0%
